DT40 TDP1 no CPT – qHTS for Inhibitors of human tyrosyl-DNA phosphodiesterase 1 (TDP1): qHTS in cells in absence of CPT; Potency, µM (titrated, usually from 46.2 µM), inactives show at the highest dose activity change, negative = growth inhibition, actives largely listed as inhibitors; 15% of 420,000 active; DT40 Tdp1-/- hTDP1 cells, no CPT, ATP luminescence, 48 h; further: potency means the concentration at half of the fitted maximal effect; nearly all actives have a fitted effect of over 55% in size
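Cells were dispensed at 400 per well, compounds added by pin tool, plates incubated ≥48 hr at 37 °C, then CellTiter-Glo added for 30 min at room temperature before luminescence reading. Line: DT40 Tdp1-/- complemented with hTDP1; camptothecin omitted.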
Gal4-VP16 FLuc – Gal4-VP16 reporter inhibition counter-screen | Drosophila S2 Gal4-VP16 UAS-luciferase, luminescence, 20 h | Potency, µM (series often up to 53.6 µM), for the others: top-dose activity, negative = inhibition, most hits filed as inhibitors | 3.5% of 310,000 active;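 further: Gal4-VP16 expression switched on by copper sulfate through the metallothionein promoter; potency means the concentration at half of the fitted maximal effect; nearly all actives have a fitted effect of over 50% in size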
ELG1 repair inh – blocks ELG1-dependent DNA repair in HEK293T cells; HEK293T ELG1-luciferase reporter, luminescence, 16 h; DNA damage induced by 5-fluorouridine; Potency, µM (highest dose often 46.1 µM), for the others: at the highest dose activity change, negative = inhibition, most hits filed as inhibitors; 2.3% of 330,000 active; further: potency means the concentration at half of the fitted maximal effect; nearly all actives have a fitted effect of over 55% in size
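DMSO vehicle served as the neutral condition. Each well held 2,000 cells given 5-fluorouridine plus compound; after 16 hr at 37 °C/5% CO2, ONE-Glo was added and luciferase measured 30 min later.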
RORg inh – ROR gamma (mouse) transcription inhibition; P51450; Drosophila S2 Gal4-RORgamma UAS-luciferase reporter, 20 h; Potency, µM (doses to about 53.6 µM), for inactives: top-dose activity change, negative = inhibition, most hits filed as inhibitors; 5.4% of 310,000 active; AID 2551; further: potency means the concentration at half of the fitted maximal effect; nearly all actives have a fitted effect of over 60% in size
Target sequence (P51450 whole entry, looked up, the tested form may be a part): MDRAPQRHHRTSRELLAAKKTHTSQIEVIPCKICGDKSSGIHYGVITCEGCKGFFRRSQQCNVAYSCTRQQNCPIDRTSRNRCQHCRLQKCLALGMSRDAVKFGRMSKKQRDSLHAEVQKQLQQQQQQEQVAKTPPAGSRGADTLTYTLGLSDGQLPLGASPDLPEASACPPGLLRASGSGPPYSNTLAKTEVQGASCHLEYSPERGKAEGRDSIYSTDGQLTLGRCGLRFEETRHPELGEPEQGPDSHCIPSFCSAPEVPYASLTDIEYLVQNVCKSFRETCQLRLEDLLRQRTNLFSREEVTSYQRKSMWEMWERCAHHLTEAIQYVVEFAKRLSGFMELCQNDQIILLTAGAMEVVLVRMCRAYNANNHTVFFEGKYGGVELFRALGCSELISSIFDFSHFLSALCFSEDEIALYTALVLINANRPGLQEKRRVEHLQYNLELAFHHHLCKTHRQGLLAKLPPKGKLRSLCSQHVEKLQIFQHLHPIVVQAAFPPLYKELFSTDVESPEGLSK
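Compounds are pin-transferred onto Drosophila Schneider cells expressing a copper-inducible Gal4–ROR gamma transactivation domain fusion. After 1 hr, copper sulfate is added to 700 uM final; luciferase is read 20 hr later.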
IL1B secr inh – blocks inflammasome-driven IL-1 beta release. THP-1 LPS/ATP IL-1B secretion, AlphaLISA, 16 h; active compounds read low. activity change, % at 57.5 µM. 4.7% of 360,000 active. AID 743279; in the data active means activity change below about -50%; inconclusive means mostly about -30% to -49%
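Secreted IL-1B measured by AlphaLISA bead assay after 16 h compound exposure of THP-1 cells; compounds (final up to 57.5 uM) added 1 h before LPS (250 ng/mL) and ATP (1.25 mM) stimulation; lower signal means less secretion.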
DT40 TDP1 CPT – growth inhibition of DT40 Tdp1-/-;hTDP1 cells with camptothecin (screen for TDP1 inhibitors) | chicken DT40 Tdp1-/-;hTDP1 cells + 20 nM CPT, ATP luminescence, 48 h | 12% of 420,000 active | Potency, µM (highest dose often 46.2 µM), for inactives: at the top dose activity change, negative = growth inhibition, most hits filed as inhibitors; further: potency means the concentration at half of the fitted maximal effect; nearly all actives have a fitted effect of over 55% in size
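Chicken DT40 Tdp1-/- cells stably complemented with human TDP1 were seeded at 400 cells/well in medium containing 20 nM camptothecin, exposed to pin-transferred compounds, and grown at 37 °C for at least 48 hr. Viability was read as ATP luminescence.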
* hit, by the source's call; ? = inconclusive; · = no result given; [ ] = remark or other dose. This is a sample that favours compounds with a hit; in the whole collection about 21% have one here. Unless noted, the call rests on the fitted dose curve; in most records, active means well fitted curve in the direction sought with a large enough effect; inconclusive means small, poorly fitted or top-dose-only effect, or another doubt; inactive means no such curve, though single readings can be large; an effect the other way counts as inactive or inconclusive. On the % scale 0 is the no-effect control and ±100 the full control effect.

SMILES	DT40 TDP1 no CPT	Gal4-VP16 FLuc	ELG1 repair inh	RORg inh	IL1B secr inh	DT40 TDP1 CPT
c1ccc(-c2nc3ccccc3nc2N2CCOCC2)cc1	?	2%	-18%	-1%	34	?
Cc1c(NC(=O)c2ccc(NC(=O)C3CC3)cc2)cccc1C(=O)O	7%	-23%	-14%	-111%	-4	-2%
CCOc1ccc2[nH]c(C(=O)N/N=C/c3ccccc3OC)cc2c1	7.3µM*	-4%	?	0%	-8	5.8µM*
NC(=O)CCCn1c(C(=O)c2ccc(Cl)cc2)c2ccc(C(F)(F)F)cc2[n+]1[O-]	-25%	·	-1%	·	-1	-3%
Cc1cc(NS(=O)(=O)c2ccc(NC(=O)COc3ccccc3[N+](=O)[O-])cc2)no1	10%	-4%	0%	-2%	11	1%
Cc1ccc2[nH]c(=O)c(CN(CCCN(C)C)C(=O)Nc3ccc(F)cc3)cc2c1	13µM*	-15%	?	29%	0	?
Cc1nc(N)sc1N=Nc1ccccc1C(F)(F)F	?	-29%	?	?	-71*	?
COc1ccc2cc(C(=O)/C=C/c3cc(OC)c(OC)c(OC)c3)ccc2c1	21µM*	11%	-16%	-25%	-62*	26µM*
Cc1cccc(N(CC(=O)NCCSCc2ccc(Cl)cc2)S(C)(=O)=O)c1C	26µM*	·	·	·	·	18µM*
Fc1cccc(-c2cc3nc(-c4ccccc4)cc(N4CCC5(CC4)OCCO5)n3n2)c1	23µM*	-9%	23µM*	19%	-14	?
CCC(=O)c1cn(CC(=O)Nc2c(C)cccc2C)c2ccccc12	-8%	4%	-21%	-3%[1.91 µM]	0	-15%
CC1(C)C2CCC1(C)C(OCC[N+](C)(C)CC(=O)OC1CCCCC1)C2 (stereo not given)	0.65µM*	?	?	?	15	1.2µM*
O/N=C/c1ccccc1OCc1ccc(Cl)cc1	0%	7%	?	17%	-96*	-3%
OC(c1ccco1)c1nc(-c2cccs2)cs1 (stereo not given)	?	·	·	·	26	?
CC(C)(C)CC(C)(C)NC(=S)Nc1ccc2nc(-c3ccccn3)c(-c3ccccn3)nc2c1	?	?	?	7.1µM*	-16	?
Cc1nn(-c2ccccc2)c(Cl)c1/C=N/NC(=O)OC(C)(C)C	16µM*	1%	?	?	-23	?
CC(C)Cc1ccc(C(C)C(=O)Nc2cccnc2)cc1 (stereo not given)	3.7µM*	?	20%	30%[1.91 µM]	46	2.3µM*
Cc1ccc(C2(c3ccccc3)NC(=O)N(CC(=O)N(C)C3CCS(=O)(=O)C3)C2=O)cc1C (stereo not given)	-28%	·	12%	·	-9	1%
CC(C)(C)c1nnc(NS(=O)(=O)c2ccccc2)s1	2%	·	·	·	·	12%
O=c1[nH]cc(N=Cc2cc(Cl)cc(Cl)c2O)c(=O)[nH]1	-20%	13µM*	-4%	11µM*	-4	14%
O=C(O)c1ccc2c(c1)N(Cc1ccccc1)C(=O)c1ccccc1S2=O (stereo not given)	-17%	-5%	10%	?	11	?
O=C(NC(=S)Nc1ccccc1C(F)(F)F)c1ccccc1F	?	?	-14%	6.3µM*	0	-4%
COc1ccc(C(=O)CSc2nnn(-c3cccc(NC(C)=O)c3)n2)cc1	23µM*	20%	?	21%	·	?
COc1cccc(NC(=O)C2CCN(c3nn4cc(-c5ccc(F)cc5)nc4s3)CC2)c1	?	·	·	·	·	13µM*
C/C(=N\N1C(=O)c2ccccc2NC1c1ccco1)c1ccccc1O (stereo not given)	12µM*	2.2µM*	?	0.35µM*	69	-87%
SMILES	DT40 TDP1 no CPT	Gal4-VP16 FLuc	ELG1 repair inh	RORg inh	IL1B secr inh	DT40 TDP1 CPT
CN(C)S(=O)(=O)c1cccc(NC(=O)COC(=O)c2cccnc2Cl)c1	-11%	·	4%	·	-3	-16%
O=C(Nc1cccc(C(F)(F)F)c1)Oc1ccc(Cl)c2cccnc12	18µM*	1µM*	?	0.5µM*	-102*	23µM*
O=C1c2ccccc2C(c2nnnn2Cc2ccccc2)N1Cc1cccs1 (stereo not given)	?	·	·	·	0	-2%
Cc1cc(N2CCN(C)CC2)nc2ccc(NC(=S)NCCN3CCc4ccccc4C3)cc12	?	?	-2%	?	-1	?
COc1ccc(CSCCc2n[nH]c(=S)n2-c2ccccc2)cc1C	?	-8%	?	?	31	?
CS(=O)c1ccccc1-c1nc(-c2ccc([N+](=O)[O-])cc2)no1 (stereo not given)	-2%	·	·	·	2	8%
O=C(COc1ccc(F)cc1Cl)N(Cc1nnc(-c2ccccc2Cl)o1)C1CC1	16µM*	·	·	·	-11	-29%
COc1cc2cc(CNc3ccc(C)cc3)c(=O)n(CC(=O)Nc3ccc(F)cc3F)c2cc1OC	16µM*	·	·	·	·	?
O=S(=O)(c1ccccc1)N1CCC2(CCCN(C(c3ccccc3)c3ccccc3)C2)CC1	-4%	-4%	·	-13%	·	7%
CCC(NC(=O)c1cc(COc2cncc(Cl)c2)on1)c1ccncc1 (stereo not given)	?	-1%	-11%	6%	-24	?
CCc1ccc(OCC(=O)NC(=S)Nc2ccc(C)cc2C)c(Br)c1	-13%	-1%	9%	-23%	-26	-22%
COC(=O)[C@@H]1CCCN1Cc1ccc2c(c1)CN(Cc1coc3ccc(C)cc3c1=O)CCO2	?	·	·	·	·	-1%[9.04 µM]
COCCN(CCOC)S(=O)(=O)c1ccc(C(=O)Nc2nnc(COC)o2)cc1	12%	-7%	11%	?	3	-11%
COc1cc(N)ccc1Nc1c2ccccc2nc2ccccc12	1.5µM*	·	·	·	-24	0.82µM*

Screens: PubChem, National Center for Advancing Translational Sciences (NCATS)
